Results: the supplement of paper PMC6555819

Assays:
Experiment in all cases: PBM binding z-score (relative to random genomic background probes); higher = stronger binding; sequences stand for … in GC…GCGATTGACAGCGTAGAATGAAGG
[1] = tested on: FXR:RXRa (NR concentration 270 nM, RXRa partner concentration 90 nM)
In short: (§1)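 Antibodies against each partner of ligand-free nuclear receptor dimers (one per run) detected binding on custom Agilent 4×180K protein-binding microarrays after 1 h incubation. The double-stranded probes had 34-nt variable regions carrying direct-repeat seeds, single-nucleotide variants, half-site ablations and random human genomic background sequences. Binding z-scores, from regression-normalized fluorescence, use the random background probes as reference.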

[2] = tested on: LXRa:RXRa (NR concentration 270 nM, RXRa partner concentration 90 nM)
In short: as §1

[3] = tested on: LXRa homodimer (NR concentration 270 nM)
In short: as §1

[4] = tested on: LXRb:RXRa (NR concentration 270 nM, RXRa partner concentration 90 nM)
In short: as §1

[5] = tested on: LXRb homodimer (NR concentration 270 nM)
In short: as §1

[6] = tested on: PPARa:RXRa (NR concentration 270 nM, RXRa partner concentration 90 nM)
In short: as §1

[7] = tested on: PPARg:RXRa (NR concentration 180 nM, RXRa partner concentration 90 nM)
In short: as §1

[8] = tested on: PPARg:RXRa 270nM:90nM, anti-RXR (NR concentration 270 nM, RXRa partner concentration 90 nM)
In short: as §1

[9] = tested on: PPARg:RXRa 30nM:10nM, anti-RXR (NR concentration 30 nM, RXRa partner concentration 10 nM)
In short: as §1

[10] = tested on: PPARg:RXRa 90nM:30nM, anti-RXR (NR concentration 90 nM, RXRa partner concentration 30 nM)
In short: as §1

[11] = tested on: PPARg:RXRa DBDmut IVT, anti-RXR (DBD mutation: RXRa K156A/R161A, NR concentration 270 nM, RXRa partner concentration 90 nM)
In short: as §1

[12] = tested on: PPARg:RXRa IVT, anti-PPARg (NR concentration 270 nM, RXRa partner concentration 90 nM)
In short: as §1

[13] = tested on: PPARg DBDmut:RXRa IVT, anti-PPARg (DBD mutation: PPARg1 K132A/R137A, NR concentration 270 nM, RXRa partner concentration 90 nM)
In short: as §1

[14] = tested on: PPARg DBDmut IVT, anti-PPARg (DBD mutation: PPARg1 K132A/R137A, NR concentration 270 nM)
In short: as §1

[15] = tested on: PPARg homodimer (NR concentration 180 nM)
In short: as §1

[16] = tested on: PXR:RXRa (NR concentration 270 nM, RXRa partner concentration 90 nM)
In short: as §1

[17] = tested on: PXR homodimer (NR concentration 270 nM)
In short: as §1

[18] = tested on: RARa:RXR (NR concentration 270 nM, RXRa partner concentration 90 nM)
In short: as §1

[19] = tested on: RARa homodimer (NR concentration 270 nM)
In short: as §1

[20] = tested on: RARb:RXRa (NR concentration 270 nM, RXRa partner concentration 90 nM)
In short: as §1

| Sequence | PBM binding z-score [1] | PBM binding z-score [2] | PBM binding z-score [3] | PBM binding z-score [4] | PBM binding z-score [5] | PBM binding z-score [6] | PBM binding z-score [7] | PBM binding z-score [8] | PBM binding z-score [9] | PBM binding z-score [10] | PBM binding z-score [11] | PBM binding z-score [12] | PBM binding z-score [13] | PBM binding z-score [14] | PBM binding z-score [15] | PBM binding z-score [16] | PBM binding z-score [17] | PBM binding z-score [18] | PBM binding z-score [19] | PBM binding z-score [20] |
| --- | --- | --- | --- | --- | --- | --- | --- | --- | --- | --- | --- | --- | --- | --- | --- | --- | --- | --- | --- | --- |
| ATCTCTAGGTAACCAAGGTCAGTGAATGCCGAAC | 1.59 | 2.3 | 1.46 | 1.91 | 0.895 | 2.72 | 1.79 | 1.92 | 0.476 | 1.39 | 4.04 | 3.81 | 1.28 | 1.3 | 1.93 | 2.47 | 1.21 | 2.26 | 2.02 | 2.7 |
| ATCTCTAGGTAAGGTTCAGTGAAAGATCGATAGA | 0.902 | 1.26 | 0.551 | 1.07 | 1.03 | 1.4 | 1.25 | 2.17 | 0.962 | 1.9 | 1.52 | 1.27 | 1.88 | 0.757 | 1.1 | 0.838 | 0.974 | 1.21 | 1.79 | 1.34 |
| ACTAGCAGGCCAGGTTTGGGTCACTCAAACAAAG | -0.191 | -0.164 | -0.504 | 0.269 | -0.651 | 0.985 | -0.123 | 0.025 | -0.537 | -0.199 | -0.173 | 0.446 | -0.511 | -0.687 | 0.235 | 0.351 | -0.166 | 1.17 | -0.279 | 1.32 |
| TAGCCTAGGTCATTCCGGGGCCAGTATAGAAAGC | 4.26 | 3.29 | 0.811 | 2.53 | 1.33 | 3.21 | 1.75 | 2.04 | 0.233 | 1.01 | 1.04 | 2.62 | -0.235 | 0.258 | 0.924 | 2.65 | -0.216 | 3.02 | -0.809 | 3.74 |
| GCTGCTAGGCCAGGTTGGTCAGCTAACGGGTACG | -1 | -1.03 | -0.776 | -1.31 | -1.37 | -1.27 | -0.607 | -1.01 | -1.22 | -1.17 | -0.104 | -0.575 | -1.57 | -1.24 | -1.2 | -1.06 | -0.918 | -0.979 | -0.954 | 0.166 |
| GCTTGTAGATCATGGTTAAGAAAGACTAAGCTAA | -0.444 | -0.5 | -0.382 | -0.729 | -0.647 | -0.285 | -0.054 | 0.171 | -0.126 | -0.187 | 0.856 | 0.283 | 0.687 | -0.0333 | 0.17 | -0.334 | -0.29 | -0.161 | -0.00288 | -0.371 |
| TATACAGGGTCAAAGTCCAGAGTACGAATGTCGA | 6.87 | 6.67 | 3.54 | 5.33 | 3.32 | 5.98 | 6.93 | 6.5 | 3.78 | 5.77 | 2.42 | 4.52 | 3.19 | 3.67 | 3.98 | 4.6 | 1.31 | 5.3 | 2 | 4.42 |
